# From the supplement of paper PMC12282887
# ± gives the standard deviation of the averaged measurements.
# Assays:
# Test in all cases: promoter activity interaction Z-score (Lux/OD deviation from empty-vector control); higher = stronger promoter induction by the compound
# [1] = test system: E. coli BW25113 acrABp lux reporter
# In short: (§1)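 E. coli BW25113 (wild type or marA, soxS or rob deletion) carrying low-copy luxCDABE promoter reporters grew in 40 µl LB Lennox in 384-well plates at 37°C. Each compound was tested at four 1:2 dilutions in biological duplicates. OD600 and luminescence were read every 30 min for 12 h. Areas were taken over 0–8 h (wild type) or 1–9 h (mutants), and wells below 10% of median growth area were removed. The score is the Z-transformed residual of growth-normalised luminescence fitted against the empty-vector control.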
# [2] = test system: E. coli BW25113 marRABp lux reporter
# In short: as §1
# [3] = test system: E. coli BW25113 micFp lux reporter
# In short: as §1
# [4] = test system: E. coli BW25113 ompFp lux reporter
# In short: as §1
# [5] = 0.02 µg/ml, genetic background: wild type
# [6] = 0.02 µg/ml, genetic background: ΔmarA
# [7] = 0.02 µg/ml, genetic background: Δrob
# [8] = 0.02 µg/ml, genetic background: ΔsoxS
# [9] = 0.04 µg/ml, genetic background: wild type
# [10] = 0.04 µg/ml, genetic background: ΔmarA
# [11] = 0.04 µg/ml, genetic background: Δrob
# [12] = 0.04 µg/ml, genetic background: ΔsoxS
# [13] = 0.079 µg/ml, genetic background: wild type
# [14] = 0.079 µg/ml, genetic background: ΔmarA
# [15] = 0.079 µg/ml, genetic background: Δrob
# [16] = 0.079 µg/ml, genetic background: ΔsoxS
# [17] = 0.16 µg/ml, genetic background: wild type
# [18] = 0.16 µg/ml, genetic background: ΔmarA
# [19] = 0.16 µg/ml, genetic background: Δrob
# [20] = 0.16 µg/ml, genetic background: ΔsoxS
smiles,measurement,setting,value
C[C@@H](O)[C@H]1C(=O)N2C(C(=O)O)=C(SCCNC=N)C[C@H]12 [Imipenem],promoter activity interaction Z-score,[1]; [5],0.313 ± 0.12
same,promoter activity interaction Z-score,[1]; [6],1.28 ± 1.8
same,promoter activity interaction Z-score,[1]; [7],0.353 ± 0.18
same,promoter activity interaction Z-score,[1]; [8],0.0665 ± 0.11
same,promoter activity interaction Z-score,[1]; [9],0.296 ± 0.28
same,promoter activity interaction Z-score,[1]; [10],0.881 ± 0.37
same,promoter activity interaction Z-score,[1]; [11],0.492 ± 0.11
same,promoter activity interaction Z-score,[1]; [12],-0.0993 ± 0.31
same,promoter activity interaction Z-score,[1]; [13],0.282 ± 0.4
same,promoter activity interaction Z-score,[1]; [14],-0.701 ± 0.22
same,promoter activity interaction Z-score,[1]; [15],0.209 ± 0.086
same,promoter activity interaction Z-score,[1]; [16],0.325 ± 0.52
same,promoter activity interaction Z-score,[1]; [17],0.0724 ± 0.69
same,promoter activity interaction Z-score,[1]; [18],-0.226 ± 0.46
same,promoter activity interaction Z-score,[1]; [19],0.107 ± 0.094
same,promoter activity interaction Z-score,[1]; [20],0.865 ± 0.24
same,promoter activity interaction Z-score,[2]; [5],0.316 ± 0.21
same,promoter activity interaction Z-score,[2]; [6],0.592 ± 0.32
same,promoter activity interaction Z-score,[2]; [7],0.0424 ± 0.11
same,promoter activity interaction Z-score,[2]; [8],0.106 ± 0.074
same,promoter activity interaction Z-score,[2]; [9],0.381 ± 0.44
same,promoter activity interaction Z-score,[2]; [10],0.269 ± 0.79
same,promoter activity interaction Z-score,[2]; [11],-0.0178 ± 0.16
same,promoter activity interaction Z-score,[2]; [12],0.0651 ± 0.041
same,promoter activity interaction Z-score,[2]; [13],0.087 ± 0.15
same,promoter activity interaction Z-score,[2]; [14],-0.0931 ± 0.047
same,promoter activity interaction Z-score,[2]; [15],0.0397 ± 0.03
same,promoter activity interaction Z-score,[2]; [16],0.0374 ± 0.049
same,promoter activity interaction Z-score,[2]; [17],0.129 ± 0.28
same,promoter activity interaction Z-score,[2]; [18],-0.0426 ± 0.31
same,promoter activity interaction Z-score,[2]; [19],-0.0898 ± 0.17
same,promoter activity interaction Z-score,[2]; [20],0.217 ± 0.23
same,promoter activity interaction Z-score,[3]; [5],-0.142 ± 0.16
same,promoter activity interaction Z-score,[3]; [6],0.0296 ± 0.051
same,promoter activity interaction Z-score,[3]; [7],-0.0038 ± 0.09
same,promoter activity interaction Z-score,[3]; [8],-0.119 ± 0.17
same,promoter activity interaction Z-score,[3]; [9],0.0424 ± 0.3
same,promoter activity interaction Z-score,[3]; [10],0.0155 ± 0.0044
same,promoter activity interaction Z-score,[3]; [11],0.104 ± 0.069
same,promoter activity interaction Z-score,[3]; [12],-0.24 ± 0.14
same,promoter activity interaction Z-score,[3]; [13],-0.145 ± 0.082
same,promoter activity interaction Z-score,[3]; [14],-0.07 ± 0.02
same,promoter activity interaction Z-score,[3]; [15],-0.0557 ± 0.0065
same,promoter activity interaction Z-score,[3]; [16],0.206 ± 0.3
same,promoter activity interaction Z-score,[3]; [17],-0.0706 ± 0.42
same,promoter activity interaction Z-score,[3]; [18],-0.131 ± 0.072
same,promoter activity interaction Z-score,[3]; [19],-0.0161 ± 0.083
same,promoter activity interaction Z-score,[3]; [20],0.512 ± 0.49
same,promoter activity interaction Z-score,[4]; [5],0.592 ± 0.022
same,promoter activity interaction Z-score,[4]; [6],0.885 ± 0.097
same,promoter activity interaction Z-score,[4]; [7],0.602 ± 0.084
same,promoter activity interaction Z-score,[4]; [8],0.271 ± 0.35
same,promoter activity interaction Z-score,[4]; [9],0.679 ± 0.22
same,promoter activity interaction Z-score,[4]; [10],0.662 ± 0.21
same,promoter activity interaction Z-score,[4]; [11],0.743 ± 0.19
same,promoter activity interaction Z-score,[4]; [12],0.276 ± 0.85
